We go through 1 compound from ChEMBL document CHEMBL2218924, “A broad activity screen in support of a chemogenomic map for kinase signalling research and drug discovery” (Biochem J, 2013).

The target of experiment [1] is T1, Ephrin type-B receptor 1 (Homo sapiens) (UniProt P54762).
T1 sequence (whole entry): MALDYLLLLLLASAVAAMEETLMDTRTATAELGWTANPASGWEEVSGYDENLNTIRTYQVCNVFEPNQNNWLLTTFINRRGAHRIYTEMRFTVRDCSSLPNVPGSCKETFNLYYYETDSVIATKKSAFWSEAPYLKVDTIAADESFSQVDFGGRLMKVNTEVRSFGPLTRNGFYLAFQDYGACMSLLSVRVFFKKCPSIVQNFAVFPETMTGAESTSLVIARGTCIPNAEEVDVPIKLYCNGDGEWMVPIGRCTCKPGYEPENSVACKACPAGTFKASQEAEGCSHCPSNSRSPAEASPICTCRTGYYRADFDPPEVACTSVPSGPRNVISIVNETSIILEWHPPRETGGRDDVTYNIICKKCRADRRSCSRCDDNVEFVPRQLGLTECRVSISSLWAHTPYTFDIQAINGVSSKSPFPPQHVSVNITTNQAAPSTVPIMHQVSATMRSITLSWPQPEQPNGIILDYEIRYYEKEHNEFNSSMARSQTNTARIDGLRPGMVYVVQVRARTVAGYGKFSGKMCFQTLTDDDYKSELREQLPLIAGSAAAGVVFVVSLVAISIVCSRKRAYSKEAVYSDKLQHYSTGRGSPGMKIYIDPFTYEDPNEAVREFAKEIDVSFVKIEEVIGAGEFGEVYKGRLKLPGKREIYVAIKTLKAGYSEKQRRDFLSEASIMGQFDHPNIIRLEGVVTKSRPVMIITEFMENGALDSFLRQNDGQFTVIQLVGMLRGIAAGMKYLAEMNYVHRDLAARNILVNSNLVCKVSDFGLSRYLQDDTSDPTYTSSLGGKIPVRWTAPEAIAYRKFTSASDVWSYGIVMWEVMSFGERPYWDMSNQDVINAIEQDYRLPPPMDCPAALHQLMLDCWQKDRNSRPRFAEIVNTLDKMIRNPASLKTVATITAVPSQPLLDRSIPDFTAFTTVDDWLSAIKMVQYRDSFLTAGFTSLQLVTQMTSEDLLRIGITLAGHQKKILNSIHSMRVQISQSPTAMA
As to conditions: at 10 µM; call rule not given here.

In experiment [2] the target is T2, Ephrin type-B receptor 2 (Homo sapiens) (UniProt P29323).
T2 sequence (whole entry): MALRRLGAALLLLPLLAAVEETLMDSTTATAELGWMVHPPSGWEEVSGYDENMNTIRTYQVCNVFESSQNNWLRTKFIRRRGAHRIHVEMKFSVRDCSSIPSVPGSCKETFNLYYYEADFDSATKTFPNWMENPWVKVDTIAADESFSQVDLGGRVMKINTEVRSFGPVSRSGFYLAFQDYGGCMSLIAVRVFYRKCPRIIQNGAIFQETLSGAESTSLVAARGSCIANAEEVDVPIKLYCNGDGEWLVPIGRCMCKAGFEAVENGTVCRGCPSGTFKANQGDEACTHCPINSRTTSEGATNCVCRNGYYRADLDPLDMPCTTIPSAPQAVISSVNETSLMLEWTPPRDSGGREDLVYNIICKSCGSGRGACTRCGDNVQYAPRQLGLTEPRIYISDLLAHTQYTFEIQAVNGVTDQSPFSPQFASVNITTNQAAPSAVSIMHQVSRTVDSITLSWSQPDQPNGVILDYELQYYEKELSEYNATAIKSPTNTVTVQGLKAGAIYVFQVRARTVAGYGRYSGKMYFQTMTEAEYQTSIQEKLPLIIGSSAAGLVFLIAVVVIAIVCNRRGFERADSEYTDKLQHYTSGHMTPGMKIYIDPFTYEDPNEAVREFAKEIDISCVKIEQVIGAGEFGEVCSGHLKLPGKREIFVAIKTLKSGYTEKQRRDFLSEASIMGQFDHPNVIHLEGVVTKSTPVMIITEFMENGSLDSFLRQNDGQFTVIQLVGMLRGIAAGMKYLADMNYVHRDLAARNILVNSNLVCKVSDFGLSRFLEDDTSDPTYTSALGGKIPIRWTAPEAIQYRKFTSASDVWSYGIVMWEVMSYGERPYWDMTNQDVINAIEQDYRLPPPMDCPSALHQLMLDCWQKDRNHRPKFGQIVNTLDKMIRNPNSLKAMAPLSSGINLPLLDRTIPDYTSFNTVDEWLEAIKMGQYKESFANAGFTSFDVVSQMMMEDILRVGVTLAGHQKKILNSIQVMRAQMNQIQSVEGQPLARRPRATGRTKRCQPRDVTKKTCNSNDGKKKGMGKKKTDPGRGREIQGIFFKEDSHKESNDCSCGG
As to conditions: at 1 µM.

The target of experiment [3] is T2, Ephrin type-B receptor 2 (Homo sapiens). As to conditions: at 10 µM.
The target of experiment [4] is T3, Ephrin type-B receptor 3 (Homo sapiens) (UniProt P54753).
T3 sequence (whole entry): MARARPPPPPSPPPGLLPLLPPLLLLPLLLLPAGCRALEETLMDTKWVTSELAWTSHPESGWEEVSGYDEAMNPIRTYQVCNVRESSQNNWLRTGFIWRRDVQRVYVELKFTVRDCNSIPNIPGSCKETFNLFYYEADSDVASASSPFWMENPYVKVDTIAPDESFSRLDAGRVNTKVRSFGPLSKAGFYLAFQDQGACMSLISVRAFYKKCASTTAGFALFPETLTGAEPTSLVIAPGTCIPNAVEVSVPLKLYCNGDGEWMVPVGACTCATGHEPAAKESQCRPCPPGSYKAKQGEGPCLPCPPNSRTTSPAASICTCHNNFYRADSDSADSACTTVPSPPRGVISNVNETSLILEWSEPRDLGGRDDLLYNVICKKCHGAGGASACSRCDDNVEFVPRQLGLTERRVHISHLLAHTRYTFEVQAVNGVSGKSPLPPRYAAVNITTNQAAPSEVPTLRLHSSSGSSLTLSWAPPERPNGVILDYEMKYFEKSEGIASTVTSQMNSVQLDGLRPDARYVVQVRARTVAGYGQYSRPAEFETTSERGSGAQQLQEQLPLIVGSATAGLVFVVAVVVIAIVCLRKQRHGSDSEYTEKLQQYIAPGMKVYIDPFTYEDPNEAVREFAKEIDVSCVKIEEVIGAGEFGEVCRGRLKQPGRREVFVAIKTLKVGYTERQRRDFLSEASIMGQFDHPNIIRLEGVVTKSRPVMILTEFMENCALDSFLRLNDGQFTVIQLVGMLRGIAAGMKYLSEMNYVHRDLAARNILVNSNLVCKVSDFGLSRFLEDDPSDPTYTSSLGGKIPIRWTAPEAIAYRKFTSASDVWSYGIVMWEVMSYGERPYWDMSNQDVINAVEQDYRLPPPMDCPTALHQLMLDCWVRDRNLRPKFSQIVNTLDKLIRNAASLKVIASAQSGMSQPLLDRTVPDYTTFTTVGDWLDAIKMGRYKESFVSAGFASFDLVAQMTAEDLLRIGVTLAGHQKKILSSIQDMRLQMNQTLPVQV
As to conditions: at 1 µM.

Experiment [5] deals with T3, Ephrin type-B receptor 3 (Homo sapiens). As to conditions: at 10 µM.
Experiment [6] addresses T4, Ephrin type-B receptor 4 (Homo sapiens) (UniProt P54760).
T4 sequence (whole entry): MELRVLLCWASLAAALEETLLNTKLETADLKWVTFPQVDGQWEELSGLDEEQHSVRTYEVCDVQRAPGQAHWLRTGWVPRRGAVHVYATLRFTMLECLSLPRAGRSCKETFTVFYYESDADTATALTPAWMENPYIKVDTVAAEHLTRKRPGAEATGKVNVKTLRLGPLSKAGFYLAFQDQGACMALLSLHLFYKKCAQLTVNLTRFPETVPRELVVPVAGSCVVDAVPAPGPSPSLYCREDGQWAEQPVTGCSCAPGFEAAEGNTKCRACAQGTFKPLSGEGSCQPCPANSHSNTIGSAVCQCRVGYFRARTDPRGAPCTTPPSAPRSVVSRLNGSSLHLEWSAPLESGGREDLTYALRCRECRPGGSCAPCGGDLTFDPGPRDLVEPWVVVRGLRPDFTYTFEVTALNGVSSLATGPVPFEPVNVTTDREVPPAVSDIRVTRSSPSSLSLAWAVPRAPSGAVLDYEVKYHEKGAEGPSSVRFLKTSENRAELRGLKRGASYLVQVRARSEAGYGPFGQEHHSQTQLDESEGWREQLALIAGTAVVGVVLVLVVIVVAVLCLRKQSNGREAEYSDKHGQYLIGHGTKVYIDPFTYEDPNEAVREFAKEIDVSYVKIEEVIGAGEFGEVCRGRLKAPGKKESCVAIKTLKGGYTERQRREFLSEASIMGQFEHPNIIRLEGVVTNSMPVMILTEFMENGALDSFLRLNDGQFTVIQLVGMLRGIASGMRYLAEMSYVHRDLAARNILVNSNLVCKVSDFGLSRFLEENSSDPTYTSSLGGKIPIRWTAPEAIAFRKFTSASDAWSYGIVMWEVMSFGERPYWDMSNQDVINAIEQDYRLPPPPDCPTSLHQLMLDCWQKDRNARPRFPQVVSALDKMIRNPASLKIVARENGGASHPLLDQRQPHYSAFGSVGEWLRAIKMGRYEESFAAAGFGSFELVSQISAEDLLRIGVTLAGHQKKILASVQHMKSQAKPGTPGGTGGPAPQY
As to conditions: at 1 µM.

Experiment [7] concerns the target T4, Ephrin type-B receptor 4 (Homo sapiens). As to conditions: at 10 µM.
Experiment [8] addresses Receptor tyrosine-protein kinase erbB-4 (Homo sapiens) (UniProt Q15303). As to conditions: at 1 µM.
Experiment [9] has the same target. As to conditions: at 10 µM.
Experiment [10] concerns the target Focal adhesion kinase 1 (Homo sapiens) (UniProt Q05397). As to conditions: at 1 µM.

A word on the residual activity: it is the share of the control activity or signal that is left under treatment.

Sequence of Receptor tyrosine-protein kinase erbB-4 (Homo sapiens) (Q15303 whole entry): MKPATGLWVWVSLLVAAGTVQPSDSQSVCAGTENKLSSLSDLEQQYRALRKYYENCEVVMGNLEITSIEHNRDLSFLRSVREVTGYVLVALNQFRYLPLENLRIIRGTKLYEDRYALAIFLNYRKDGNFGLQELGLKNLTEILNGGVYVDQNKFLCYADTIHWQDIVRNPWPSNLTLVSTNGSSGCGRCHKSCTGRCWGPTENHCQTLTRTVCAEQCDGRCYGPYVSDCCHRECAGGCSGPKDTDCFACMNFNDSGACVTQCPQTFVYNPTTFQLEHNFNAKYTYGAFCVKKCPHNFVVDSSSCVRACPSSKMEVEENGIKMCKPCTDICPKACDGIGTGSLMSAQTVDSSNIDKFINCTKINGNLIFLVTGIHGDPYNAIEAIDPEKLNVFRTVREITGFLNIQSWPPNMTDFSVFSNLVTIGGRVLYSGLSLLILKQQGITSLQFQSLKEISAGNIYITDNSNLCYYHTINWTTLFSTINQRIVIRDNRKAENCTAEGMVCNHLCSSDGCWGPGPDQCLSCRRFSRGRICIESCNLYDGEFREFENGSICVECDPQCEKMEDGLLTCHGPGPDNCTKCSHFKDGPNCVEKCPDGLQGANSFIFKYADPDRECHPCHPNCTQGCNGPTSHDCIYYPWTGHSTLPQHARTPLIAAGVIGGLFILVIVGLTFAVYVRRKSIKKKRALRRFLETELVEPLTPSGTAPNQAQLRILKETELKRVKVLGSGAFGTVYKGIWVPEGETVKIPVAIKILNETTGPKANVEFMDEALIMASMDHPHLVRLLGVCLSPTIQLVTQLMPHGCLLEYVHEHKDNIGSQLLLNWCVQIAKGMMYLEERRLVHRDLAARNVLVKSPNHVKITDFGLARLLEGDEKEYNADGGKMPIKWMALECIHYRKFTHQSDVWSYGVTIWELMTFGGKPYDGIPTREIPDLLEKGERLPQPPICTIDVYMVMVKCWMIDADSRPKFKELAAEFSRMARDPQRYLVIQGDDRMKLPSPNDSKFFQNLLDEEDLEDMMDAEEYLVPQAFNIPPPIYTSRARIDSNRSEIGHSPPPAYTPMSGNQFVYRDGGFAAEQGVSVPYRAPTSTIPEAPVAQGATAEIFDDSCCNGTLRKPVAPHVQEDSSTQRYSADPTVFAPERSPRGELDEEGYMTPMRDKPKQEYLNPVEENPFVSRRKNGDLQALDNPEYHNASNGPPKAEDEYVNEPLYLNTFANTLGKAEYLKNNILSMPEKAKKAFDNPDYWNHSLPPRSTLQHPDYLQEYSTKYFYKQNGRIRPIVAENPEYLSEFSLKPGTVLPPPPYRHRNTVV
Sequence of Focal adhesion kinase 1 (Homo sapiens) (Q05397 2-1052 limits assumed): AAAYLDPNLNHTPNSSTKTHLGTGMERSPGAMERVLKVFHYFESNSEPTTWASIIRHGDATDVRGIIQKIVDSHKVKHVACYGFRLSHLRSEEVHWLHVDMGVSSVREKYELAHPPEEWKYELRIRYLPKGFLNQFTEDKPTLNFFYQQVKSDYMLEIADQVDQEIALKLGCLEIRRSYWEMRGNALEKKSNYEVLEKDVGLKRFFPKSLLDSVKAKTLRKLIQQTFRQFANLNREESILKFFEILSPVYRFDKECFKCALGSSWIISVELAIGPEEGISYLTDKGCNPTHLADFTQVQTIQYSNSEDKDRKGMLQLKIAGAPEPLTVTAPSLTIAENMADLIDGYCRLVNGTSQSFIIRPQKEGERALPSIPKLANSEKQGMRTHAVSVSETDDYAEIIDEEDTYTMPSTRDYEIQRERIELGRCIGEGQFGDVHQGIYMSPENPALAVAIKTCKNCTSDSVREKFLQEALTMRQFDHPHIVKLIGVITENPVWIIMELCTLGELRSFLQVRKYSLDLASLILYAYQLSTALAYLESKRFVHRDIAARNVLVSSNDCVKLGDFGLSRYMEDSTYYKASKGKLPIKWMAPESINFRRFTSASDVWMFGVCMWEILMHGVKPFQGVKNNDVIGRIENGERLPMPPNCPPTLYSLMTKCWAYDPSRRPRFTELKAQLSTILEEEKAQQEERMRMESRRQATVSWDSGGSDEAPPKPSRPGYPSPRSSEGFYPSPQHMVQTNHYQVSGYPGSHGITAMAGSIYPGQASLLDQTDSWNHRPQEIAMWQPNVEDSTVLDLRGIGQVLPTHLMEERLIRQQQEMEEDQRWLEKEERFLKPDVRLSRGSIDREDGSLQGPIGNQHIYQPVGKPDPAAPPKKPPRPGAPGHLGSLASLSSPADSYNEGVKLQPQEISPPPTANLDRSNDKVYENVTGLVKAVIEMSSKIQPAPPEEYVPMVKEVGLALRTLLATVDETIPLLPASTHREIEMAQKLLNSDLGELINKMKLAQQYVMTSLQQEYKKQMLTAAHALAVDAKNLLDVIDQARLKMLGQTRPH

On to `O=C1Nc2cc(Br)ccc2/C1=C1/Nc2ccccc2/C1=N\O`, for which the residual activity in [1] was 42%; in [2] it was 33%; in experiment [3], 22%; in experiment [4] it was 100% (inactive); in experiment [5], 95%; in [6], 17%. Besides, the residual activity in experiment [7] was found to be 4%; in experiment [8], 84%; in [9] it was 88%; in experiment [10] it was 59%.
